Source: the supplement of paper PMC6089552
Out of some 3,200 compounds screened, about 300 (9.4%) showed activity. Many of the other results were omitted from the sample, so actives are more common in it than they were. A number with no mark means an inactive call.

System: A673/TR/shEF
Experiment: cell viability (LOESS-normalised, relative to median of negative controls) (log2 ratio); higher = more viable cells (less compound effect), active = hit call of the paper (over 3 MAD below the median)
Settings: treatment time: 72 h
How it was run: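 A673/TR/shEF Ewing sarcoma cells (1,500 per well, 384-well plates) were grown with or without doxycycline to induce EWS-FLI1 shRNA knockdown, starting 24 h before compounds. Library compounds at two or more concentrations, with DMSO controls, were added for three days. Cell viability was read by CellTiter-Glo luminescence on an Envision reader, then LOESS-corrected per plate, divided by the median of negative controls and log2-transformed. Hits were wells at least three median absolute deviations from the median of all screened wells.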

[1] = 0.25 µM, library screen: screen1, EWS-FLI1 expression: high (no doxycycline)
[2] = 0.25 µM, library screen: screen1, EWS-FLI1 expression: low (doxycycline-induced shRNA knockdown)
[3] = 2.5 µM, library screen: screen1, EWS-FLI1 expression: high (no doxycycline)
[4] = 2.5 µM, library screen: screen1, EWS-FLI1 expression: low (doxycycline-induced shRNA knockdown)
[5] = 0.25 µM, library screen: screen2, EWS-FLI1 expression: high (no doxycycline)
[6] = 0.25 µM, library screen: screen2, EWS-FLI1 expression: low (doxycycline-induced shRNA knockdown)
[7] = 2.5 µM, library screen: screen2, EWS-FLI1 expression: high (no doxycycline)
[8] = 2.5 µM, library screen: screen2, EWS-FLI1 expression: low (doxycycline-induced shRNA knockdown)
[9] = 0.103 µM, library screen: screen3, EWS-FLI1 expression: high (no doxycycline)
[10] = 0.103 µM, library screen: screen3, EWS-FLI1 expression: low (doxycycline-induced shRNA knockdown)
[11] = 0.308 µM, library screen: screen3, EWS-FLI1 expression: high (no doxycycline)
[12] = 0.308 µM, library screen: screen3, EWS-FLI1 expression: low (doxycycline-induced shRNA knockdown)
[13] = 0.926 µM, library screen: screen3, EWS-FLI1 expression: high (no doxycycline)
[14] = 0.926 µM, library screen: screen3, EWS-FLI1 expression: low (doxycycline-induced shRNA knockdown)
[15] = 2.8 µM, library screen: screen3, EWS-FLI1 expression: high (no doxycycline)
[16] = 2.8 µM, library screen: screen3, EWS-FLI1 expression: low (doxycycline-induced shRNA knockdown)
[17] = 8.3 µM, library screen: screen3, EWS-FLI1 expression: high (no doxycycline)
[18] = 8.3 µM, library screen: screen3, EWS-FLI1 expression: low (doxycycline-induced shRNA knockdown)
[19] = 25 µM, library screen: screen3, EWS-FLI1 expression: high (no doxycycline)
[20] = 25 µM, library screen: screen3, EWS-FLI1 expression: low (doxycycline-induced shRNA knockdown)

For `C=C1CCC2OC2(C)CCC2C1CC2(C)C` (stereo not drawn), the “cell viability (log2)” value [1] was 0.0308, the “cell viability (log2)” value [2] was 0.0474 and the “cell viability (log2)” value [3] was 0.104. For the same compound, the “cell viability (log2)” value [4] was 0.0209.

`COc1ccc2c(c1OC)C(=O)O[C@H]2[C@@H]1c2ccccc2CCN1C` was tested, and the “cell viability (log2)” value [1] was 0.0344, the “cell viability (log2)” value [2] was 0.0398 and the “cell viability (log2)” value [3] was 0.0365. The “cell viability (log2)” value [4] was -0.0658.

For `CCC(C)C(NC)C(=O)O` (stereo not drawn), the “cell viability (log2)” value [1] was 0.07, the “cell viability (log2)” value [2] was 0.0975 and the “cell viability (log2)” value [3] was 0.13. The “cell viability (log2)” value [4] was -0.0496.

For `COc1ccc(S(=O)(=O)N(CCO)c2ccccc2CN(C)C/C=C/c2ccc(Cl)cc2)cc1`, the “cell viability (log2)” value (0.025 µM, library screen: screen1, EWS-FLI1 expression: high (no doxycycline)) was 0.202, the “cell viability (log2)” value (0.025 µM, library screen: screen1, EWS-FLI1 expression: low (doxycycline-induced shRNA knockdown)) was -0.0138 and the “cell viability (log2)” value [1] was 0.226. For the same compound, the “cell viability (log2)” value [2] was 0.0804, the “cell viability (log2)” value [3] was -0.284 (active) and the “cell viability (log2)” value [4] was -0.0574. The “cell viability (log2)” value (25 µM, library screen: screen1, EWS-FLI1 expression: high (no doxycycline)) was -1.32 (active) and the “cell viability (log2)” value (25 µM, library screen: screen1, EWS-FLI1 expression: low (doxycycline-induced shRNA knockdown)) was -0.531 (active).

With `COc1cccc(NC(=O)/C=C/c2ccc(Cl)cc2)c1` the “cell viability (log2)” value [5] was 0.303, the “cell viability (log2)” value [6] was 0.124 and the “cell viability (log2)” value [7] was 0.272. For the same compound, the “cell viability (log2)” value [8] was 0.108.

In the case of `CC(=O)OCC(OC(C)=O)C(OC(C)=O)C(OC(C)=O)C(OC(C)=O)C(COC(C)=O)OC(C)=O` (stereo not drawn), the “cell viability (log2)” value [1] is reported as 0.1, the “cell viability (log2)” value [2] is reported as 0.086 and the “cell viability (log2)” value [3] is reported as 0.176. The “cell viability (log2)” value [4] was -0.0056.

For `CCn1cc(C(=O)O)c(=O)c2ccc(Cc3ccccc3)nc21`, the “cell viability (log2)” value [5] was 0.215, the “cell viability (log2)” value [6] was 0.061 and the “cell viability (log2)” value [7] was 0.162. For the same compound, the “cell viability (log2)” value [8] was 0.124.

For `COc1cc(CN2CCN(Cc3ccc([N+](=O)[O-])cc3)CC2)c([N+](=O)[O-])cc1OC`, the “cell viability (log2)” value [1] was 0.132, the “cell viability (log2)” value [2] was 0.09 and the “cell viability (log2)” value [3] was 0.0515. The “cell viability (log2)” value [4] was 0.104.

In the case of `CC1(C)C[C@@H]2C(=O)CC[C@@H]3O[C@]3(C)CC[C@H]21`, the “cell viability (log2)” value [1] is reported as 0.14, the “cell viability (log2)” value [2] is reported as 0.0852 and the “cell viability (log2)” value [3] is reported as 0.132. For the same compound, the “cell viability (log2)” value [4] was 0.0776.

With `CC1=C2C(=CO[C@H](C)[C@H]2C)C(=O)C(C(=O)O)=C1O` the “cell viability (log2)” value [1] was 0.0243, the “cell viability (log2)” value [2] was 0.0421 and the “cell viability (log2)” value [3] was 0.12. For the same compound, the “cell viability (log2)” value [4] was 0.0982.

For `Cc1c(OCC(F)(F)F)ccnc1C[S+]([O-])c1nc2ccccc2[nH]1` (stereo not drawn), the “cell viability (log2)” value [9] was 0.0918, the “cell viability (log2)” value [10] was 0.101 and the “cell viability (log2)” value [1] was 0.136. For the same compound, the “cell viability (log2)” value [2] was 0.0633, the “cell viability (log2)” value [5] was 0.166 and the “cell viability (log2)” value [6] was 0.0843. The “cell viability (log2)” value [11] was 0.0516, the “cell viability (log2)” value [12] was 0.0264 and the “cell viability (log2)” value [13] was 0.0709. The “cell viability (log2)” value [14] was 0.0884, the “cell viability (log2)” value [3] was 0.133 and the “cell viability (log2)” value [4] was 0.126. The “cell viability (log2)” value [7] was 0.122, the “cell viability (log2)” value [8] was 0.0984 and the “cell viability (log2)” value [15] was 0.0259. The “cell viability (log2)” value [16] was 0.0107, the “cell viability (log2)” value [17] was -0.0254 and the “cell viability (log2)” value [18] was 0.0817. For the same compound, the “cell viability (log2)” value [19] was -0.241 (active) and the “cell viability (log2)” value [20] was 0.0393.

In the case of `COc1ccc2nc([S@@+]([O-])Cc3ncc(C)c(OC)c3C)[nH]c2c1`, the “cell viability (log2)” value [9] is reported as 0.0353, the “cell viability (log2)” value [10] is reported as -0.0468 and the “cell viability (log2)” value [11] is reported as 0.00454. For the same compound, the “cell viability (log2)” value [12] was 2e-05, the “cell viability (log2)” value [13] was -0.0308 and the “cell viability (log2)” value [14] was -0.0128. For the same compound, the “cell viability (log2)” value [15] was -0.0416, the “cell viability (log2)” value [16] was 0.00305 and the “cell viability (log2)” value [17] was 0.0504. For the same compound, the “cell viability (log2)” value [18] was 0.0301, the “cell viability (log2)” value [19] was -0.0361 and the “cell viability (log2)” value [20] was -0.0116.

For `COc1ccc2nc([S+]([O-])Cc3ncc(C)c(OC)c3C)[nH]c2c1` (stereo not drawn), the “cell viability (log2)” value [9] was 0.0555, the “cell viability (log2)” value [10] was 0.0372 and the “cell viability (log2)” value [11] was -0.0266. For the same compound, the “cell viability (log2)” value [12] was 0.0199, the “cell viability (log2)” value [13] was -0.0106 and the “cell viability (log2)” value [14] was 0.0522. For the same compound, the “cell viability (log2)” value [15] was -0.0439, the “cell viability (log2)” value [16] was 0.0389 and the “cell viability (log2)” value [17] was -0.0449. The “cell viability (log2)” value [18] was 0.0231, the “cell viability (log2)” value [19] was -0.03 and the “cell viability (log2)” value [20] was -0.014.

`COC(=O)C[C@H]1C(C)(C)[C@@H](OC(C)=O)[C@@H]2CC3C4CC(=O)O[C@@H](c5ccoc5)[C@]4(C)CCC3[C@@]1(C)C2=O` (stereo partly drawn) was tested, and the “cell viability (log2)” value [1] was 0.0705, the “cell viability (log2)” value [2] was 0.0161 and the “cell viability (log2)” value [3] was 0.14. For the same compound, the “cell viability (log2)” value [4] was 0.112.

`C=C1CCC(=O)C(C)CCC2C1CC2(C)C` (stereo not drawn) was tested, and the “cell viability (log2)” value [1] was 0.0584, the “cell viability (log2)” value [2] was -0.00925 and the “cell viability (log2)” value [3] was 0.119. The “cell viability (log2)” value [4] was -0.105.

In the case of `COc1ccc(-c2oc3cc(O[C@@H]4O[C@H](CO)[C@@H](O)[C@H](O)[C@H]4O)c(OC)c(O)c3c(=O)c2OC)cc1O`, the “cell viability (log2)” value [1] is reported as 0.0438, the “cell viability (log2)” value [2] is reported as 0.127 and the “cell viability (log2)” value [3] is reported as 0.0949. The “cell viability (log2)” value [4] was 0.0982.

In the case of `O=C(O)C1CN(CCCP(=O)(O)O)CCN1` (stereo not drawn), the “cell viability (log2)” value [5] is reported as 0.0853, the “cell viability (log2)” value [6] is reported as 0.0707 and the “cell viability (log2)” value [7] is reported as 0.0988. For the same compound, the “cell viability (log2)” value [8] was 0.109.

In the case of `Cc1cccc(C)c1NC(=O)C[N+](C)(C)C`, the “cell viability (log2)” value [5] is reported as 0.174, the “cell viability (log2)” value [6] is reported as 0.0998 and the “cell viability (log2)” value [7] is reported as 0.0786. For the same compound, the “cell viability (log2)” value [8] was 0.0656.

`CCN(CC)CC(=O)Nc1c(C)cccc1C` was tested, and the “cell viability (log2)” value [9] was 0.148, the “cell viability (log2)” value [10] was 0.0138 and the “cell viability (log2)” value [1] was 0.147. The “cell viability (log2)” value [2] was 0.00307, the “cell viability (log2)” value [5] was 0.111 and the “cell viability (log2)” value [6] was 0.106. The “cell viability (log2)” value [11] was 0.0507, the “cell viability (log2)” value [12] was 0.127 and the “cell viability (log2)” value [13] was 0.13. The “cell viability (log2)” value [14] was 0.0501, the “cell viability (log2)” value [3] was 0.157 and the “cell viability (log2)” value [4] was 0.131. The “cell viability (log2)” value [7] was 0.0975, the “cell viability (log2)” value [8] was 0.0477 and the “cell viability (log2)” value [15] was 0.00489. For the same compound, the “cell viability (log2)” value [16] was 0.0234, the “cell viability (log2)” value [17] was 0.0246 and the “cell viability (log2)” value [18] was 0.018. The “cell viability (log2)” value [19] was -0.278 (active) and the “cell viability (log2)” value [20] was 0.0253.

For `CC[N+](CC)(CC)CC(=O)Nc1c(C)cccc1C`, the “cell viability (log2)” value [5] was 0.105, the “cell viability (log2)” value [6] was 0.169 and the “cell viability (log2)” value [7] was 0.0372. The “cell viability (log2)” value [8] was 0.0518.

With `CC1(C)Oc2ccc3ccc(=O)oc3c2C[C@H]1O` the “cell viability (log2)” value [1] was 0.0366, the “cell viability (log2)” value [2] was -0.00203 and the “cell viability (log2)” value [3] was 0.0909. For the same compound, the “cell viability (log2)” value [4] was 0.0204.

In the case of `Cc1cc(=O)c2c(O)c3c(cc2o1)OCC(C)CC3` (stereo not drawn), the “cell viability (log2)” value [1] is reported as 0.0148, the “cell viability (log2)” value [2] is reported as 0.14 and the “cell viability (log2)” value [3] is reported as 0.0878. For the same compound, the “cell viability (log2)” value [4] was 0.127.

With `NC[C@@H]1O[C@H](O[C@H]2[C@@H](O)[C@H](O[C@@H]3[C@@H](O)[C@H](N)C[C@H](N)[C@H]3O[C@H]3O[C@H](CO)[C@@H](O)C[C@H]3N)O[C@@H]2CO)[C@H](N)[C@@H](O)[C@@H]1O[C@H]1O[C@H](CO)[C@@H](O)[C@H](O)[C@@H]1O` the “cell viability (log2)” value [1] was 0.156, the “cell viability (log2)” value [2] was 0.0397 and the “cell viability (log2)” value [3] was 0.0315. For the same compound, the “cell viability (log2)” value [4] was 0.0591.

With `CN=C(N)NCCCC(N)C(=O)O` (stereo not drawn) the “cell viability (log2)” value [1] was 0.0723, the “cell viability (log2)” value [2] was 0.0246 and the “cell viability (log2)” value [3] was -0.0207. The “cell viability (log2)” value [4] was -0.0108.
